MITF act – MITF TRPM1 promoter activation in melanoma cells; AID 588334; hit rate 0.75% among 300,000; SK-MEL-5 TRPM1-promoter luciferase, 24 h; % of positive control, neutral wells = 0; activation, % at 12.5 µM;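 active means mean activation of at least 80% with every replicate also reaching 80%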
esBAF inh – SWI/SNF esBAF complex inhibition. mouse ES cells, Bmi1-luciferase knock-in reporter, 24 h; 100% = twice the neutral-well signal. reporter increase, % at 12.5 µM. hit rate 2% among 350,000. AID 602393; in the data active means activation above about 40%;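 further: a rise in the Bmi1 reporter signal indicates esBAF inhibition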
Statin myotox sup – suppressors of simvastatin-induced myotoxicity in C2C12 myotubes | ATP luminescence, 48 h; scaled: DMSO 0, geranylgeraniol control 100 | rescue of ATP level, % at 7.49 µM | hit rate 0.78% among 330,000 | AID 602340;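 active means mean ATP rescue above about 67%, or every replicate alone reaching that limit, limit read from the data, passing the limit was not always enough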;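 further: myotubes were challenged with 10 µM simvastatin during compound exposure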
Wnt act – activates Wnt/beta-catenin signaling in a reporter cell assay. activation, % at 9.35 µM. activator, plate reader. hit rate 1.2% among 300,000; in the data active means activation above about 30%, passing the limit was not always enough
Hits are given with their value. Shown are actives, neighbours in structure and some others; about 3% of the full set was active somewhere.

How did COc1ccc(S(=O)(=O)Nc2ccc3c(c2)CC(=O)N([C@H](C)CO)C[C@H](C)[C@@H](CN(C)C(=O)Nc2ccc4c(c2)OCO4)O3)cc1 do in these assays?
esBAF inh: inactive; Statin myotox sup: inactive

How did COc1cccc(NC(=O)c2ccco2)c1 do in these assays?
MITF act: inactive; esBAF inh: 60; Statin myotox sup: inactive

How did O=C(Nc1ccc(Br)cc1)c1ccccc1Br do in these assays?
MITF act: 101.1; esBAF inh: 78.5; Statin myotox sup: inactive; Wnt act: inactive

How did O=C(COc1ccc(Cl)cc1Cl)NC1CCSC1=O (stereo unspecified) do in these assays?
MITF act: 94; esBAF inh: inactive; Statin myotox sup: inactive

Results for O=C(c1cc(COc2ccc3c(c2)CCCC3)on1)N1CCCC1 ?
MITF act: 123.9; esBAF inh: 67.8; Statin myotox sup: inactive; Wnt act: inactive

What do the screens show for `Cc1c(C(Nc2ccccn2)c2ccc(Cl)cc2)c(=O)n(-c2ccccc2)n1C` (stereo unspecified)?
esBAF inh: inactive; Statin myotox sup: inactive; Wnt act: inactive

Results for O=C(Nc1ncccc1O)c1ccc2c(c1)OCCO2 ?
MITF act: inactive; esBAF inh: inactive; Statin myotox sup: inactive; Wnt act: 99

Results for N#Cc1ccc(NC(=O)CCc2nc3ccccc3s2)cc1 ?
MITF act: inactive; esBAF inh: inactive; Statin myotox sup: inactive; Wnt act: inactive

What do the screens show for `O=C(O)c1ccc(/C=C(\c2nc3ccccc3[nH]2)c2nc3ccccc3s2)cc1`?
MITF act: inactive; Wnt act: 42

How did O=c1c2ccccc2n(Cc2ccc(F)cc2)c(=O)n1C1CCCC1 do in these assays?
MITF act: inactive; esBAF inh: inactive; Statin myotox sup: 116; Wnt act: inactive

What do the screens show for `C/C=C/c1ccc2c(c1)O[C@@H](CN(C)C(=O)c1cnccn1)[C@@H](C)CN([C@@H](C)CO)S2(=O)=O`?
esBAF inh: inactive; Statin myotox sup: inactive

Results for COc1ccc(S(=O)(=O)Nc2cccc3c2O[C@@H](CN(C)Cc2ccc(-c4ccccc4)cc2)[C@@H](C)CN([C@H](C)CO)C3=O)cc1 ?
esBAF inh: inactive; Statin myotox sup: inactive

Results for Cc1occc1C(=O)O/N=C(\N)c1ccc(Cl)cc1 ?
esBAF inh: 64.1; Statin myotox sup: inactive; Wnt act: 63.4

What do the screens show for `CCc1ccccc1NC(=O)NC1CCCCC1`?
MITF act: inactive; esBAF inh: inactive; Statin myotox sup: inactive

How did CC(C)(C)[S@@](=O)N1Cc2cc(C(=O)NCc3ccc4c(c3)OCO4)nc(-c3cccc(-c4cccnc4)c3)c2[C@H]1CCO do in these assays?
esBAF inh: inactive; Statin myotox sup: inactive

Results for CCOC(=O)N1CCN(C(=O)COc2ccc(S(=O)(=O)NC3CCCCC3)cc2C)CC1 ?
MITF act: inactive; esBAF inh: inactive; Statin myotox sup: 116; Wnt act: inactive

Results for O=C(c1cc(COc2ccc(F)cc2Cl)on1)N1CCSCC1 ?
MITF act: inactive; esBAF inh: 77.7; Statin myotox sup: inactive; Wnt act: inactive

Results for Cc1ccc(S(=O)(=O)N(C)C[C@@H]2Oc3ccc(NS(=O)(=O)c4ccc(F)cc4)cc3CC(=O)N([C@H](C)CO)C[C@@H]2C)cc1 ?
esBAF inh: inactive; Statin myotox sup: inactive

Results for CC(C)(C)c1ccc(C(=O)NCCCNC(=O)c2cccnc2)cc1 ?
MITF act: inactive; esBAF inh: 47; Statin myotox sup: inactive; Wnt act: inactive

Results for COC(=O)c1ccc(N2CCN(CC(=O)c3ccc(-c4ccccc4)cc3)CC2)c([N+](=O)[O-])c1 ?
MITF act: inactive; esBAF inh: 48; Statin myotox sup: inactive

How did O=C(C[C@@H]1C[C@@H]2c3cc(NC(=O)Nc4ccc(F)cc4)ccc3O[C@@H]2[C@H](CO)O1)NC1CCCCC1 do in these assays?
esBAF inh: inactive; Statin myotox sup: inactive

What do the screens show for `N/C(=N\OC(=O)c1ccc(Cl)c(Cl)c1)c1cccnc1`?
MITF act: inactive; esBAF inh: 51.8; Statin myotox sup: inactive

How did O=C(/C=C/c1ccc2c(c1)OCO2)c1ccccn1 do in these assays?
esBAF inh: 38; Wnt act: inactive

Results for O=C(Cn1cnc2c(cnn2-c2ccccc2)c1=O)c1ccc(Cl)cc1 ?
MITF act: inactive; esBAF inh: inactive; Statin myotox sup: 143; Wnt act: inactive

How did C[C@@H]1CN([C@@H](C)CO)C(=O)c2cc(C#CC(C)(C)O)cnc2O[C@@H]1CN(C)Cc1cncnc1 do in these assays?
esBAF inh: inactive; Statin myotox sup: inactive

How did C[C@@H]1CN([C@H](C)CO)C(=O)Cc2cc(NS(=O)(=O)c3ccc(F)cc3)ccc2O[C@@H]1CN(C)S(=O)(=O)c1cccs1 do in these assays?
esBAF inh: inactive; Statin myotox sup: inactive

Results for CCOc1ccc(C2SCC(=O)N2c2c(C)n(C)n(-c3ccccc3)c2=O)cc1 (stereo unspecified) ?
MITF act: inactive; esBAF inh: inactive; Statin myotox sup: 117

Source: PubChem BioAssay
